Sfp PPTase inh = inhibitors of Bacillus subtilis Sfp phosphopantetheinyl transferase; Q9F4F7; Biochemical Sfp PPTase activity, qHTS; Potency, µM, for the others: largest response in the series, negative = inhibition, most hits filed as inhibitors; actives 3.5% (n = 310,000); AID 1490;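 further: the enzyme is Sfp with the accession as filed and its product quenches rhodamine fluorescence; 0% = enzyme reaction without inhibitor and -100% = no enzyme wells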
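Compounds were incubated with enzyme (final 15 nM) for 15 min at room temperature before substrate addition started the reaction. Fluorescence at 525 nm excitation, 598 nm emission was recorded immediately and after 30 minutes.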
ALDH1A1 inh = inhibitors of human aldehyde dehydrogenase 1A1; P00352; Purified ALDH1A1, NADH fluorescence, propionaldehyde substrate; Potency, µM (top dose mostly 75.3 µM), without a hit: top-dose activity, negative = inhibition, most hits filed as inhibitors; actives 7.3% (n = 220,000); AID 1030; active means well fitted inhibition curve with a large enough effect, not every such curve was filed as active; inconclusive means small, poorly fitted or top-dose-only effect, or another doubt; inactive means no such curve, though single readings can be large or run the other way;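 further: plate controls were no enzyme wells and a reference inhibitor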
PLK1 PBD block = inhibitors of human PLK1 polo-box domain binding | P53350 | Plk1 PBD binding of FITC phosphopeptide, fluorescence polarization | Potency, µM, without a hit: max response, negative = inhibition, usual class: inhibitors | actives 2.8% (n = 360,000); further: series mostly up to about 57 µM; nearly all actives have a fitted effect of over 65% in size
Gal4-VP16 FLuc = Gal4-VP16 reporter inhibition counter-screen | actives 3.5% (n = 310,000) | Drosophila S2 Gal4-VP16 UAS-luciferase, luminescence, 20 h | Potency, µM (series often up to 53.6 µM), for the others: at the highest dose activity, negative = inhibition, usual class: inhibitors;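 further: Gal4-VP16 expression switched on by copper sulfate through the metallothionein promoter; nearly all actives have a fitted effect of over 50% in size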
RORgamma inh = blocks mouse ROR gamma transcriptional activity. Potency, µM (top dose mostly 53.6 µM), inactives show top-dose activity change, negative = inhibition, hits mostly inhibitors. actives 5.4% (n = 310,000). Drosophila S2 Gal4-RORgamma UAS-luciferase reporter, 20 h; further: nearly all actives have a fitted effect of over 60% in size
Target sequence (P51450 whole entry, looked up, the tested form may be a part): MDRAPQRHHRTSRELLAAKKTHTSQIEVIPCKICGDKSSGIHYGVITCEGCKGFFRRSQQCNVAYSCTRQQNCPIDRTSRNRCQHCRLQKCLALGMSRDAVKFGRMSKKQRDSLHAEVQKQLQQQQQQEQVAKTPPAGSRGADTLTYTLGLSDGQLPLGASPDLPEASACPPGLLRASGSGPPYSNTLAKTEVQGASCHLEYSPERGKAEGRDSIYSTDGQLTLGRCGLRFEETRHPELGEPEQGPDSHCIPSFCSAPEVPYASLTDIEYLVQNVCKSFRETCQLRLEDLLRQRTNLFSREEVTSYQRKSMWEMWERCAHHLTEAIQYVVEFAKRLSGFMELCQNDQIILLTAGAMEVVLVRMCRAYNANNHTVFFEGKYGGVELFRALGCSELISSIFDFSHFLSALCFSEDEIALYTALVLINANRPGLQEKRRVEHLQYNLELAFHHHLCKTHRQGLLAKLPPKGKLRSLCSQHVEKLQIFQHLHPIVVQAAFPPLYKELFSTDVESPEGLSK
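Using a luciferase readout, inhibitors were identified by reduced reporter activity in Drosophila cells coexpressing a copper-inducible Gal4–ROR gamma fusion and UAS-driven Photinus luciferase, incubated 20 hr after 700 uM copper sulfate.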
An asterisk follows results filed as active; ? = inconclusive; . = no result shown; ! = not active in a repeat; [ ] = another dose, or the depositor's remark. Most compounds without a hit are left out; they make up all but 12% or so of the library. Unless noted, the call rests on the fitted dose curve; in most records, active means well fitted curve in the direction sought with a large enough effect; inconclusive means small, poorly fitted or top-dose-only effect, or another doubt; inactive means no such curve, though single readings can be large; an effect the other way counts as inactive or inconclusive. Unless noted, on the % scale 0 is the no-effect control and ±100 the full control effect; potency means the concentration at half of the fitted maximal effect.

SMILES | Sfp PPTase inh | ALDH1A1 inh | PLK1 PBD block | Gal4-VP16 FLuc | RORgamma inh
CCOC(=O)C1CCN(S(=O)(=O)c2ccc3c(c2)N(C(C)=O)CC(C)S3)CC1 (centres undefined) | 14% | . | 19µM* | ? | 12%
N#Cc1c(-c2ccccc2Cl)cc(-c2ccccc2)[nH]c1=S | -26% | 10µM* | . | 3%[10 µM] | -5%
Cn1c(=O)c([N+](=O)[O-])c(Cl)c2ccccc21 | -5% | 18µM* | ? | 13µM* | 10µM*
COC(=O)[C@@H]1C[C@@H]2CC[C@@H](O)C[C@@H]2N1Cc1ccc(-c2ccccc2)cc1 | -1% | -2% | . | -1% | 1%
COC(=O)N/N=C/c1cc(N=Nc2ccccc2)ccc1O | 7% | . | 4% | ? | 1.1µM*
CCC1Sc2ccc(S(=O)(=O)CCC(=O)Nc3ccc(NC(C)=O)cc3)cc2NC1=O (centres undefined) | 11% | . | -19% | -23% | -28%
Cc1cccc(NC(=O)Cc2coc3ccc4ccccc4c23)n1 | 56µM* | -4% | -4% | 14% | -4%
N#CN1C2CCC1CC(O)(c1ccccc1)C2 (centres undefined) | . | . | 1% | . | .
N[C@H](C(=O)O)c1cccc(O)c1 | 45µM*! | 14% | . | 5% | -5%
CC(C)NC(=S)N/N=C/c1cc(Br)ccc1O | 7% | ? | ? | 4.5µM* | 5µM*
CC1=NN(c2ccc(C(=O)O)cc2)C(=O)/C1=C/c1ccc(-c2ccccc2F)o1 | -21% | . | . | -29% | ?
Cc1cc(=O)[nH]c(N2CCCNCC2)n1 | 5% | . | 1% | -1% | 14%
O=Nc1ccc(NO)cc1 | . | 10µM* | . | 0% | 3%
Cc1ccc(S(=O)(=O)N2C3CC(c4ccccc4)N(S(=O)(=O)c4cccc(Cl)c4)CC3C(=O)C[C@H]2c2ccccc2)cc1 (some centres undefined) | . | . | -9% | . | .
Cc1ccccc1C(=O)NC1CCN(CC(=O)Nc2ccc3c(c2)OCCO3)CC1 | 7% | 3% | 3% | -2%[10 µM] | -17%
Cc1c(NC(=S)NC(=O)c2cccc3ccccc23)cccc1C(=O)O | -3% | . | -5% | 11% | 17%
COc1cc(/C=C(\C(=O)O)c2ccc(S(=O)(=O)N3CCCC3)s2)ccc1OCCC(C)C | . | . | -14% | . | .
O=C(N/N=C\C=C\c1ccc2c(c1)OCO2)C1COc2cc3ccccc3cc2O1 (centres undefined) | 3% | ? | -10% | ? | 7.1µM*
Cc1cc(C)nc(S/C=C/C(=O)c2ccccc2F)n1 | -29% | . | 4.7µM* | 10µM* | 7.9µM*
O=C(NC(=S)Nc1ccc2c(c1)OCO2)c1ccccc1 | -23% | 5µM* | -9% | ? | 4.5µM*
O=C(c1cccc(F)c1)N(Cc1nc2ccccc2c(=O)[nH]1)C1CCCC1 | -14% | -9% | -1% | ? | 6.3µM*
NC(=O)c1ccccc1N/C=C/C(=O)c1ccc(Cl)cc1 | -3% | -3% | -7% | 1.6µM* | 1.4µM*
Cc1ccc(CN(Cc2ccccn2)C(=O)Nc2ccc(C)c(C)c2)cc1 | -1% | . | -1% | 7% | 7%
CN=C1N[C@H](c2ccccc2)N(c2ccccc2)S1 | 112µM* | 1.3µM* | . | 28µM* | 10µM*
CCN=c1sc(C(=O)NCCc2ccccc2)cc(=O)n1CC | 56µM* | 6.3µM* | -17% | ? | ?
CN(c1ccc(C(=O)Nc2nccs2)cc1)S(=O)(=O)c1ccccc1 | 7% | 17% | -7% | -1%[0.365 µM] | 2.8µM*
N#CC(=C1Nc2ccccc2N1)S(=O)(=O)c1ccccc1 | 0% | 10% | 3.4µM* | -8% | 5%
CCN1C(=S)SC(=O)C1=C1C=C(C)N(CCO)C(C)=C1 | ? | 16µM* | -2% | -11% | -7%
O=C(Nc1nnc(-c2ccccc2)o1)Nc1ccccc1Cl | -9% | -5% | 0% | -8% | 40%

From PubChem
